# Screening results as filed in PubChem.
# NS1 inh: inhibitors of influenza NS1 protein function; hit rate 0.4% among 270,000; Potency, µM (titrated, usually from 46.1 µM), for inactives: top-dose activity, positive = more growth; further: potency means the concentration at half of the fitted maximal effect; actives are rising curves; nearly all actives have a fitted effect of over 50% in size
#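 S. cerevisiae expressing influenza A NS1, grown in glucose, washed, then diluted 1:100 into pH 6.0 -URA galactose medium with 23 nl compound. Growth recovery read as OD600; NS1-free strain serves as control.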
# SARS PLP yeast: inhibitors of SARS-CoV papain-like protease in yeast; S. cerevisiae expressing SARS-CoV PLpro, growth rescue; Potency, µM (titrated, usually from 32.9 µM), without a hit: at the top dose activity, positive = growth rescue, actives largely listed as activators; hit rate 0.19% among 330,000; AID 485353; further: potency means the concentration at half of the fitted maximal effect; 0% is about no effect; nearly all actives have a fitted effect of over 55% in size
# CHX counter: counter-screen for Shiga toxin inhibitors: cycloheximide protein synthesis inhibition; cell reporter, cycloheximide protein synthesis inhibition counterscreen; hit rate 12% among 300,000; max response, %; in the data active means max response mostly above about 13%, no sharp cut-off; inactive means mostly below about 14%; further: read at 38.3 µM for the half of the compounds with a filed dose; 0% is about no effect
# Shiga inhibitor: Shiga toxin inhibition | AID 2315 | Vero cells, Shiga toxin protein synthesis inhibition reporter | inhibition, % at 38.7 µM | hit rate 9.2% among 290,000; in the data active means inhibition mostly above about 28%, no sharp cut-off; inactive means mostly below about 43%; further: 0% is about no effect
# Starred values were filed as active, the others as inactive; ? = inconclusive; / = not tested or not shown; + = active, no number; [ ] = remark or other dose. Hits are enriched below; roughly 12% of the tested compounds scored in any of these assays. Unless noted, the call rests on the fitted dose curve.
SMILES,NS1 inh,SARS PLP yeast,CHX counter,Shiga inhibitor
C=CC[C@@H](CC(=O)NCCO)C(=O)NC[C@@H](OC(=O)[C@H](CC=C)CC(=O)OC(C)(C)C)c1ccccc1,/,-14%,/,/
COCCNC(=O)C(C)OC(=O)C1=Cc2ccccc2OC1 (stereo not drawn),1%,0%,15*,18
Cc1cc(/C=N/Nc2ncnc(N)c2[N+](=O)[O-])c(C)n1-c1ccccc1,4%,-1%,4,-2
COc1ccc(Br)cc1C1NC(c2ccc3c(c2)OCO3)=CC(c2cc(Cl)ccc2O)N1 (stereo not drawn),/,/,45*,90*
Cc1ccc(Nc2nc(COC(=O)COc3ccc(C=O)cc3)cs2)cc1,-23%,-19%,25*,69*
CCC(C)c1ccccc1N1CC(C(=O)Nc2ccc(C)c(S(=O)(=O)N3CCOCC3)c2)CC1=O (stereo not drawn),/,2%,/,/
O=S(=O)(NCc1ccc(F)cc1)c1ccc(Br)cc1Br,/,0%,/,/
Cc1cc(C)cc(N(CC(=O)NCc2ccccc2)C(=O)CCC(=O)Nc2ccccn2)c1,-1%,0%,-8,-7
Cc1c(C)n(CCc2ccccc2)c2ncnc(NN)c12,0%,-2%,16*,25
CC(=O)C1=C(C)OC(N)=C(C#N)C1c1cc2cc(C)c(C)cc2nc1Cl (stereo not drawn),-7%,8%,31*,+
COC(=O)C1=C(Nc2cc(Cl)cc(Cl)c2)CSC1,5%,2%,-2,32
COc1ccc(-c2cc(C(F)(F)F)nc(SCCC(=O)N3CCOCC3)n2)cc1,-24%,20%,-4,-5
Nc1nc(-c2cc3c(cc2Cl)OCCO3)cs1,-27%,-1%,40*,44*
COc1ccc(Nc2c(-c3ccco3)nc3cccc(C)n23)cc1,/,-8%,-6,18
O=C(C[n+]1cccc(Br)c1)c1ccccc1,9%,7%,-8,-5
Cc1ccccc1N(C(=O)CNC(=O)c1ccco1)C(C(=O)NC1CCCCC1)c1ccncc1 (stereo not drawn),-10%,0%,-4,16
Cc1ccc2cc(C#N)c(SCC(=O)N3CCCC3)nc2c1,-11%,1%,22*,27
O=C(NCCCN1CCOCC1)c1cnccn1,-10%,0%,-2,19
Nn1c(Cc2ccccc2)n[nH]c1=S,0%,2%,18*,50
O=c1nc(N/N=C/C=C/c2ccccc2)cn[nH]1,-4%,-2%,37*,67*
COc1nc(NCCO)nc(Nc2ccccc2F)n1,/,-1%,34*,83*
COc1cc(CN2CCCN(C)CC2)cc([N+](=O)[O-])c1O,5%,2%,-1,/
CCCCN1C(=O)/C(=C2\SC(N3CCCCC3)=NC2=O)c2ccccc21,-74%,-11%,26*,57*
Cc1c(Cl)cccc1NC(=O)Nc1cc(C(C)(C)C)on1,4%,-11%,6,26
Cc1cc(/C=C2\C(=O)NC(=O)N(Cc3ccco3)C2=O)c(C)n1-c1ccc(O)cc1,2%,10%,17*,15
SMILES,NS1 inh,SARS PLP yeast,CHX counter,Shiga inhibitor
COc1ccc(C(=O)Nc2ccc([N+](=O)[O-])cn2)cc1OC,-11%,17%,16,-26
Cc1cc(OCc2cc(C(=O)N3CCN(C)C(=O)[C@@H]3C)no2)cc(C)c1Cl,-7%,-3%,9,9
Cc1cc(NC(=O)NC(=O)c2ccccc2)no1,2%,-7%,20*,38*
COc1ccc(N=Cc2nc(-c3ccco3)oc2O)cc1,-1%[9.22 µM],-20%,51*,102*
O=C(N/N=C/c1ccco1)c1ccc(NC(=O)c2ccccc2Cl)cc1,3%,-1%,3,-8
COc1ccc(CC2CC(=O)N(c3ccc(C)cc3)C2=O)cc1 (stereo not drawn),-1%,0%,-3,/
O=C(NCCCNC(=O)c1cccnc1)c1ccc(Cl)cc1,9%,2%,0,-5
C/C(CC(=O)Nc1ccc(Cl)c(C(F)(F)F)c1)=N\NC(=O)c1cc2ccccc2cc1O,3%,1%,13*,-7
CCNC(=S)NNC(=O)c1ccc(OC(F)F)cc1,-3%,8%,7,-20
C[C@@H]1CC2OC(=O)[C@@]3(C)C(=O)CC[C@@](C)(C23)[C@@]1(O)CCc1ccoc1 (stereo partly drawn),1%,1%,26*,-4
CCOC(=O)c1[nH]c2c(c1-c1ccccc1)C(=O)CC(c1ccccc1)C2 (stereo not drawn),2%,0%,41*,54*
COc1ccc(NC(=O)c2ccc(NC(=O)CCS(=O)(=O)c3cccs3)cc2)cc1,14%,-13%,0,15
O=C(N/N=C/c1c[nH]c2ccccc12)c1cccc(Cl)c1,1%,1%,47*,46*
Cn1c(Nc2ccc(F)cc2)nc2ccccc21,1%,-9%,10,18
O=C(CCc1nnc(Cc2ccc3c(c2)OCO3)o1)NCc1nc2ccccc2s1,0%,0%,2,1
COc1ccc(C(=O)C2CCCN(C(=O)c3cc(C)nc(C)n3)C2)cc1OC (stereo not drawn),1%,0%,24,50*
O=C(Nc1nc2ccccc2n1CCOc1ccc(Cl)cc1)c1ccco1,-62%,-5%,20*,49
CC(Cc1cccs1)NC(=O)Nc1ccccc1 (stereo not drawn),-11%,5%,14,64*
CC(C)(C)c1ccc(C(=O)Nn2cnnc2)cc1,7%,6%,-2,-6
CC1(C)Cc2c(sc(NC(=O)c3ccco3)c2C(=O)O)CO1,-4%,-6%,30*,44
COc1ccc(/C(N)=N/OC(=O)CN(C)S(=O)(=O)c2ccccc2)cc1,-8%,0%,14,41
CC(C)(C)NC(=O)CSc1nc(-c2ccccc2)c(-c2ccccc2)[nH]1,-18%,-5%,-2,-29
CCC(=O)Nc1cccc(C(=O)c2ccccc2)c1,-36%,-13%,11*,2
CCCOc1ccc(C(F)(F)F)cc1NS(=O)(=O)c1ccc(Cl)nc1,/,2%,/,/
COc1ccc(/C=C2\CCC(C3CCCC3)C2=O)cc1OC (stereo not drawn),5%,0%,36*,49*
SMILES,NS1 inh,SARS PLP yeast,CHX counter,Shiga inhibitor
COc1ccc(C(=O)Oc2ccc(/C=N/Nc3ccc(Cl)c(C(=O)O)c3)cc2OC)cc1,23%,-2%,21*,93*
CCOC(=O)NCc1ccc(S(=O)(=O)Nc2c(C)cccc2C)cc1,4%,7%,-5,-16
C=C(C)Cn1c(SCC)nc2ccccc2c1=O,-27%,-1%,1,-7
COc1ccc(N2CC(C(=O)Nc3ccccc3N3CCCC3)CC2=O)c(OC)c1 (stereo not drawn),/,-1%,/,/
Cc1cc2sc3ccccc3c(=O)c2c(C)c1O,-8%,-3%,71*,85*
CCOP(=O)(c1ccccc1)C(O)c1ccccc1 (stereo not drawn),14%,9%,1,8
Cc1cc(-c2csc(NC(=O)c3cccc(S(=O)(=O)N(C)C)c3)n2)c(C)n1-c1ccccc1,18%,1%,9,39*
COC(=O)Nc1ccc2c(c1)ncn2C1CCCCC1,?,6%,23*,31*
O=C(c1cccc(F)c1)N1CCN(Cc2ccc3c(c2)OCO3)CC1,15%,9%,5,/
O=C(N/N=C/c1cccnc1)c1ccc2c(c1)OCCO2,?,-7%,42*,42*
Cn1cc(CN2CCC(CO)(CCCc3ccccc3)CC2)c(-c2ccccc2)n1,?,0%,0,-19
CN=C1SC(CC(=O)Nc2cc(Cl)ccc2Cl)C(=O)N1C (stereo not drawn),-5%,3%,4,8
